High-throughput results as filed in PubChem BioAssay.
Shown are actives, neighbours in structure and some others; about 1.9% of the full set was active somewhere.
14-3-3 Bad PPI: inhibitors of 14-3-3 zeta/Bad binding, primary screen, biochemical, TR-FRET, bovine 14-3-3 zeta | 14-3-3 protein zeta/delta (Bos taurus), P63103 | TR-FRET 14-3-3zeta/Dy647-pBad peptide displacement, 1 h | inhibition, % at 21.7 µM | 220,000 compounds, 0.71% hits | AID 781, 2007;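 active = inhibition above about 70%, limit read from the data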;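 note: 0% = full 14-3-3 plus peptide FRET controls and 100% = background without 14-3-3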
PABP FP inh: PABP poly(A) RNA binding inhibitors, primary screen, biochemical, fluorescence polarization, uHTS; Polyadenylate-binding protein 1 (Homo sapiens), P11940; calls only at 35 µM; 290,000 compounds, 1% hits; AID 2014, 2009;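 note: calls also rest on retests at 20 µM and on dose response follow-up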
eIF4E 4G PPI: eIF4E–eIF4G protein interaction inhibitors, primary screen, biochemical, uHTS, TR-FRET, eIF4GI fragment; TR-FRET eIF4E-eIF4GI(517-606) binding, 2 h; inhibition, % at 21.7 µM; 220,000 compounds, 0.37% hits;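 active = inhibition above about 30%, limit read from the data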;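 note: 0% = full FRET control wells and 100% = background wells lacking eIF4GI fragment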
PABP1 MLLE inh: inhibitors of PABP1 MLLE–PAM2 peptide binding, primary screen, biochemical, fluorescence polarization, FITC-PAM2, GST-MLLE. 360,000 compounds, 0.36% hits. Polyadenylate-binding protein 1 (Homo sapiens), P11940. AID 588489, 2011. inhibition, % at 20 µM; in the data active = inhibition above about 35%, passing the limit was not always enough;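 note: plate controls were DMSO wells with GST-MLLE for no effect and wells lacking GST-MLLE protein for full effect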
eIF4H FP inh: human eIF4H binding inhibitors, primary screen, translation initiation inhibitor project, biochemical, uHTS, fluorescence polarization | Eukaryotic translation initiation factor 4H (Homo sapiens), Q15056 | eIF4H fluorescence polarization binding assay | inhibition, % at 35 µM | 290,000 compounds, 0.94% hits | AID 2012, 2009;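 note: calls also rest on retests at 20 µM and on dose response follow-up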
* marks the source's active call; other numbers are inactive results; i = inactive; ? = inconclusive; . = not tested or not shown; + = active, no number; [ ] = another dose, or the depositor's remark. Unless noted, the rule behind the calls is not given here.

SMILES	14-3-3 Bad PPI	PABP FP inh	eIF4E 4G PPI	PABP1 MLLE inh	eIF4H FP inh
O=C(NC(=S)Nc1ccccc1)c1cncc(C#Cc2ccccc2)c1	4	i	1	40*	-5
CCOC(=O)N1CCN(C(=O)COc2ccc3c(c2)C(=O)CC(C)(C)O3)CC1	-3	+	-2	-4	?
CCc1c(O)nc(SCC(=O)Nc2ccccc2OC)n(-c2ccccc2C)c1=O	.	.	.	46*	.
CCn1[nH]c(=O)c(=Nc2c(C)n(C)n(-c3ccccc3)c2=O)cc1-c1ccc(Cl)cc1	91*[fluorescence artefact?]	i	2	-3	-2
CCOC(=O)c1c(/N=C/c2cccc([N+](=O)[O-])c2O)sc(C)c1C	3	i	1	51*	21
CCCC(=O)Nc1sc(C)c(C)c1C#N	5	i	0	31	-12
COc1ccc(OCC(=O)Nc2cccc3ncccc23)cc1	-2	i	6	10	-1
COCCCNCC(=O)c1c(N)n(Cc2ccccc2)c(=O)n(C)c1=O	75*	i	9	-6	1
NS(=O)(=O)c1ccc(CNC(=O)/C=C/c2ccco2)cc1	5	i	6	-3	79*
O=C(O)CCc1cc(I)c(Oc2ccc(O)c(I)c2)c(I)c1	14	+	-11	.	65*
Oc1ccccc1Nc1nc(NCC2CCCO2)c2ccccc2n1 (centres undefined)	77*	i	-7	-5	-4
Cc1ccc(N(CC(=O)N2CCCCCC2)S(C)(=O)=O)c(C)c1	.	.	.	-9	.
CC(=O)Oc1ccc2c(=O)c(Oc3ccccc3)coc2c1OC(C)=O	-1	+	11	4	98*
O=C(NCC(=O)N1CCCCCCC1)c1ccc(Cl)c(Cl)c1	.	.	.	-7	.
CCCn1c(N)c(C(=S)NC(=O)C2CC2)c(=O)n(C)c1=O	10	i	6	41*	2
COc1ccc(NC(=O)/C(C#N)=C\c2ccc(Br)o2)cc1	8	+	17	-9	80*
Cc1ccc2c(CN3CCCCC3)cc(=O)oc2c1C	.	i	.	8	-1
Cc1ccccc1Nc1nc(Cl)c(C=O)s1	-3	+	1	-38	78*
COc1ccc(CNC(=O)C[C@H]2C[C@H](C(=O)N(C(C)C)C(C)C)[C@@]3(C)c4[nH]c5cc(-c6ccco6)ccc5c4CCN3C2=O)cc1OC	.	.	.	-12	.
COc1cc2c(cc1OC)C(C)N(C(=O)c1cc(Cl)nc(Cl)c1)CC2 (centres undefined)	.	i	.	7	2
O=C(NC(=S)Nc1ccccc1Br)c1ccco1	.	i	.	45*	-9
c1ccc(Cn2c3ccccc3c3nnc(SCCN4CCCCC4)nc32)cc1	-3	i	1	-20	-13
CCCCCn1c(=O)[nH]c2cc(C(=O)N3CCN(Cc4ccc5c(c4)OCO5)CC3)ccc2c1=O	-3	i	44*	1	1
CCN(Cc1cc2ccc(C)cc2[nH]c1=O)C(=O)c1cccnc1	-10	+	12	.	84*
COc1cccc(NC(=O)C(NCC2CCCCC2)c2ccccc2)c1 (centres undefined)	84*[fluorescence artefact?]	i	2	-7	-2
SMILES	14-3-3 Bad PPI	PABP FP inh	eIF4E 4G PPI	PABP1 MLLE inh	eIF4H FP inh
O=c1cc(CCl)nc2sc3ccccc3n12	56	?	40*	-3	28
COc1ccc(-c2cc3ccccc3n2CC(O)Cn2nc(C)cc2C)cc1 (centres undefined)	-9	+	-11	39	78*
CN1C=CC2=C(C#N)C(N)C(C#N)(C#N)[C@H](c3ccccc3)[C@H]2C1 (some centres undefined)	1	i	3	48*	?
CCN(CC)c1ccc(NC(=O)CSc2ccsc2[N+](=O)[O-])c(C)c1	-11	+	3	8	?
CCCc1cc(C(=O)N2CCCC(C(=O)c3ccc(Cl)cc3)C2)n(C)n1 (centres undefined)	.	i	.	2	-8
Cc1ccc2c(c1)C1C=CCC1C(C(=O)O)N2 (centres undefined)	86*[fluorescence artefact?]	i	65*[fluorescence artefact?]	.	89
[O-]c1c[n+](-c2ccc(-[n+]3cc([O-])on3)cc2)no1	-8	i	15	-8	4
Cc1ccccc1C(=O)NNC(=O)CCC(=O)Nc1cccc(Cl)c1C	0	i	-1	7	4
C=C(C)C(=O)Nc1cccc(C2=NOC3(C2)C[C@H](C(N)=O)N(C(=O)/C=C/C)C3)c1 (some centres undefined)	26	+	3	3	88*
CCOC(=O)c1c(NC(=O)COC(=O)Cn2c(C)nc3ccccc32)sc2c1CCCC2	88*	i	11	6	3
COc1ccc(/C=N/n2cnc3c([nH]c4ccc(Br)cc43)c2=O)cc1CN1CCOCC1	14	i	41*[fluorescence artefact?]	.	2
CC(CCc1ccco1)NC(=O)c1cccc2c1C(=O)N(C1CCCCC1)C2 (centres undefined)	-17	i	4	-1	-7
CN(Cc1ccccc1)CC(O)COc1ccc(CNCCc2cccnc2)cc1 (centres undefined)	-5	i	4	9	-2
C/C(=N/NC(=O)c1cccc(N2CCCC2=O)c1)c1ccncc1	-6	i	-2	3	-9
COc1ccc(NC(=O)CSc2cn[nH]n2)c(OC)c1	.	i	.	8	-1
COCCN(C(=O)CSc1nnc(-c2ccccc2F)o1)c1c(N)n(Cc2ccccc2)c(=O)[nH]c1=O	.	.	.	-17	.
Brc1ccc(-c2nn3c(-c4ccco4)nnc3s2)o1	-18	+	-22	18	66*
Cc1cc(O)c(C=O)c2c1C(=O)Oc1c(CO)c(O)c3c(c1O2)C(O)OC3=O (centres undefined)	58	+	7	24	108*
CN1c2ccccc2C(O)=C(C(=S)Nc2ccccc2)S1(=O)=O	55	i	1	29	1
CC1(C(=O)NS(=O)(=O)c2cccs2)CCN1C(=O)Cc1ccccc1 (centres undefined)	.	.	.	3	.
COc1ccc(CN2CCN(S(=O)(=O)c3ccc(F)cc3)CC2)cc1OC	70*	i	-3	-4	-5
CC(CCc1ccccc1)N1CCN(Cc2ccccc2)CC1 (centres undefined)	6	i	-1	3	7
COc1cc(CN2CCC(C(=O)N3CCC(C)CC3)CC2)cc(Br)c1O	79*	i	3	12	18
CCOc1cc(N2CCOCC2)c(OCC)cc1NS(=O)(=O)c1ccc(Cl)s1	83*	i	1	16	97*
O=C1C([N+](=O)[O-])=C(O)c2cccc3cccc1c23	.	+	.	.	85*
SMILES	14-3-3 Bad PPI	PABP FP inh	eIF4E 4G PPI	PABP1 MLLE inh	eIF4H FP inh
CC(=O)N1c2c(cc(Br)cc2S(=O)(=O)N2CCN(c3ccccn3)CC2)CC1C (centres undefined)	88*	i	3	-8	-16
CCOC(=O)c1sc(N=NC2=C(O)CC(C)(C)CC2=O)c(C(=O)OCC)c1C	-2	i	-2	49	60*
COc1ccc(C(=O)CCN2CCC(C)CC2)cc1	.	i	.	44*	-10
Cc1cccc2nc(CSCc3ccco3)cn12	-1	+	0	44*	76*
COC(=O)c1ccc(NC(=O)CCCN2C(=O)NC(C)(C)C2=O)cc1	.	.	.	2	.
COc1ccccc1OCC(=O)NCCNC(=O)COc1ccccc1OC	-16	i	-20	40*	-7
COc1ccc(Cn2nnnc2C(c2ccccc2OC)N2CCC(C(N)=O)CC2)cc1 (centres undefined)	2	i	7	11	-6
